Assay results taken from PubChem BioAssay AID1159580 (chemical genetic matrix, 2015).
The whole screen tested about 5,500 compounds, of which about 2,000 (36%) were called active. Another 18% or so got no clear call; they are omitted. Rule as the data show it: active = normalized growth mostly below about 0.91 (no sharp cut-off); inconclusive = no clear call, values can overlap the other calls; inactive = mostly above about 0.92. This is one part of the list.

Assay: chemical genetic growth profiling, strain panel (AID 1159580);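 also: tested at 20 µM; growth read once vehicle control cultures reached saturation at 30 °C; 1 = growth at the plate median or of vehicle wells; lower values mean less growth of the strain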
Settings: growth OD

Measured: normalized growth

CNC(C)C(O)c1ccccc1 (centres undefined)
inactive: S. cerevisiae deletion strains, locus YJR043C, strain POL32, hits give low values 0.999 | S. cerevisiae deletion strains, locus YJR066W, strain TOR1, hits give low values 0.987 | S. cerevisiae deletion strains, locus YKL009W, strain mrt4, hits give low values 1.01 | S. cerevisiae deletion strains, locus YKL068W, hits give low values 1.01 | S. cerevisiae deletion strains, locus YKL085W, strain MDH1 (second series), hits give low values 1 | S. cerevisiae deletion strains, locus YKL085W, strain MDH1, hits give low values 1 | S. cerevisiae deletion strains, locus YKL160W, strain elf1, hits give low values 1.02 | S. cerevisiae deletion strains, locus YKL190W, strain CNB1, hits give low values 1.01 | S. cerevisiae deletion strains, locus YKR001C, strain vps1, hits give low values 1.03 | S. cerevisiae deletion strains, locus YKR026C, strain gcn3, hits give low values 1.01 | S. cerevisiae deletion strains, locus YKR091W, strain srl3, hits give low values 1.01 | S. cerevisiae deletion strains, locus YLL001W, strain dnm1, hits give low values 1.03 | S. cerevisiae deletion strains, locus YLL026W, hits give low values 1.01 | S. cerevisiae deletion strains, locus YLL041C, strain sdh2, hits give low values 1.01 | S. cerevisiae deletion strains, locus YLR027C, strain aat2, hits give low values 1.02 | S. cerevisiae deletion strains, locus YLR039C, strain RIC1, hits give low values 0.995 | S. cerevisiae deletion strains, locus YLR058C, strain SHM2, hits give low values 1 | S. cerevisiae deletion strains, locus YLR102C, strain apc9, hits give low values 1.02 | S. cerevisiae deletion strains, locus YLR113W, strain HOG1, hits give low values 0.963 | S. cerevisiae deletion strains, locus YLR221C, strain rsa3, hits give low values 1.01 | S. cerevisiae deletion strains, locus YLR258W, strain gsy2, hits give low values 1.01 | S. cerevisiae deletion strains, locus YLR262C, strain YPT6 (second series), hits give low values 1.01 | S. cerevisiae deletion strains, locus YLR262C, strain YPT6, hits give low values 1.03 | S. cerevisiae deletion strains, locus YLR268W, strain sec22, hits give low values 1.02 | S. cerevisiae deletion strains, locus YLR320W, strain mms22, hits give low values 1.02 | S. cerevisiae deletion strains, locus YLR330W, strain CHS5, hits give low values 1 | S. cerevisiae deletion strains, locus YLR342W, strain FKS1 (second series), hits give low values 1 | S. cerevisiae deletion strains, locus YLR342W, strain FKS1, hits give low values 1.02 | S. cerevisiae deletion strains, locus YLR357W, strain rsc2, hits give low values 1.05 | S. cerevisiae deletion strains, locus YLR370C, strain arc18, hits give low values 1.01 | S. cerevisiae deletion strains, locus YLR371W, strain rom2, hits give low values 1.02 | S. cerevisiae deletion strains, locus YLR384C, strain iki3, hits give low values 1.02 | S. cerevisiae deletion strains, locus YLR418C, strain cdc73, hits give low values 1.04 | S. cerevisiae deletion strains, locus YML016C, strain PPZ1, hits give low values 1.01 | S. cerevisiae deletion strains, locus YML032C, strain rad52, hits give low values 1.03 | S. cerevisiae deletion strains, locus YML120C, strain ndi1, hits give low values 1.02 | S. cerevisiae deletion strains, locus YML124C, strain tub3, hits give low values 1.03 | S. cerevisiae deletion strains, locus YMR058W, strain fet3, hits give low values 1.02 | S. cerevisiae deletion strains, locus YMR078C, strain ctf18, hits give low values 1.03 | S. cerevisiae deletion strains, locus YMR125W, strain sto1, hits give low values 0.996 | S. cerevisiae deletion strains, locus YMR129W, hits give low values 1 | S. cerevisiae deletion strains, locus YMR205C, strain PFK2, hits give low values 1.01 | S. cerevisiae deletion strains, locus YMR223W, strain ubp8, hits give low values 1.02 | S. cerevisiae deletion strains, locus YMR231W, strain pep5, hits give low values 1.01 | S. cerevisiae deletion strains, locus YMR307W, strain GAS1, hits give low values 1.02 | S. cerevisiae deletion strains, locus YNL067W, strain RPL9B, hits give low values 1 | S. cerevisiae deletion strains, locus YNL071W, strain lat1, hits give low values 1.02 | S. cerevisiae deletion strains, locus YNL128W, strain TEP1, hits give low values 1.02 | S. cerevisiae deletion strains, locus YNL183C, strain NPR1, hits give low values 0.971 | S. cerevisiae deletion strains, locus YNL209W, strain ssb2, hits give low values 1.01 | S. cerevisiae deletion strains, locus YNL233W, strain BNI4, hits give low values 1 | S. cerevisiae deletion strains, locus YNL248C, strain rpa49, hits give low values 1.01 | S. cerevisiae deletion strains, locus YNL250W, strain rad50, hits give low values 1.02 | S. cerevisiae deletion strains, locus YNL271C, strain bni1, hits give low values 1.02 | S. cerevisiae deletion strains, locus YNL298W, strain CLA4, hits give low values 1.03 | S. cerevisiae deletion strains, locus YNL307C, strain MCK1, hits give low values 1.04 | S. cerevisiae deletion strains, locus YNL322C, strain KRE1 (second series), hits give low values 1.01 | S. cerevisiae deletion strains, locus YNR049C, strain mso1, hits give low values 1.01 | S. cerevisiae deletion strains, locus YNR052C, strain pop2, hits give low values 1.02 | S. cerevisiae deletion strains, locus YOL006C, strain TOP1, hits give low values 0.993 | S. cerevisiae deletion strains, locus YOL012C, strain htz1 1.14 | S. cerevisiae deletion strains, locus YOL147C, strain pex11, hits give low values 1.03 | S. cerevisiae deletion strains, locus YOR001W, strain rrp6, hits give low values 1.02 | S. cerevisiae deletion strains, locus YOR061W, strain CKA2, hits give low values 1.01 | S. cerevisiae deletion strains, locus YOR069W, strain VPS5, hits give low values 1 | S. cerevisiae deletion strains, locus YOR070C, strain gyp1, hits give low values 1.01 | S. cerevisiae deletion strains, locus YOR080W, strain dia2, hits give low values 1.01 | S. cerevisiae deletion strains, locus YOR083W, strain WHI5, hits give low values 1.02 | S. cerevisiae deletion strains, locus YOR106W, strain vam3, hits give low values 1.03 | S. cerevisiae deletion strains, locus YOR136W, strain idh2, hits give low values 1.02 | S. cerevisiae deletion strains, locus YOR144C, strain elg1, hits give low values 1.01 | S. cerevisiae deletion strains, locus YOR184W, strain ser1, hits give low values 1.03 | S. cerevisiae deletion strains, locus YOR231W, strain MKK1, hits give low values 0.995 | S. cerevisiae deletion strains, locus YOR265W, strain rbl2, hits give low values 1.01 | S. cerevisiae deletion strains, locus YOR270C, strain vph1, hits give low values 1.04 | S. cerevisiae deletion strains, locus YOR290C, strain snf2, hits give low values 1 | S. cerevisiae deletion strains, locus YOR316C, strain cot1, hits give low values 1.02 | S. cerevisiae deletion strains, locus YPL051W, strain arl3, hits give low values 1.02 | S. cerevisiae deletion strains, locus YPL055C, strain LGE1, hits give low values 1.01 | S. cerevisiae deletion strains, locus YPL078C, strain atp4, hits give low values 1.03 | S. cerevisiae deletion strains, locus YPL106C, strain sse1, hits give low values 1.01 | S. cerevisiae deletion strains, locus YPL240C, strain hsp82, hits give low values 1.01 | S. cerevisiae deletion strains, locus YPL256C, strain CLN2, hits give low values 1.03 | S. cerevisiae deletion strains, locus YPR119W, strain clb2, hits give low values 1.02 | S. cerevisiae deletion strains, locus YPR141C, strain kar3, hits give low values 1.02 | S. cerevisiae deletion strains, locus YPR163C, strain tif3, hits give low values 1.04 | S. cerevisiae deletion strains, locus YPR167C, strain met16, hits give low values 1.02 | S. cerevisiae deletion strains, strain wtn01, hits give low values 1.02 | S. cerevisiae strains, strain wild type, hits give low values 0.999
